This note sets out measurements from PubChem BioAssay (NCATS).

Assay [1] is described as follows: Cell Viability - MRC5 (AID 434; calls by dose curve;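 further: potency means the concentration at half of the fitted maximal effect; potency reflects cytotoxicity seen as loss of intracellular ATP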). As to conditions: MRC5 lung fibroblast viability, qHTS. A digest of the protocol:
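MRC5 normal human lung fibroblasts, 1500 cells/well, exposed to compound for 40 hr at 37 C. Cellular ATP was read by CellTiter-Glo luminescence; data normalized to DMSO and 100 uM tamoxifen, with AC50 from Hill fits.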
In general terms: In qHTS, concentration-response curves come from the screen itself.

Assay [2] is described as follows: Cell Viability - HUV-EC-C (AID 542). Further: on the % scale 0 is the no-effect control and ±100 the full control effect; nearly all actives have a fitted effect of over 35% in size. As to conditions: HUV-EC-C endothelial cell viability, qHTS; series mostly up to 92.2 µM. The method in brief:
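qHTS cytotoxicity: HUV-EC-C, 1000 cells/well, 5 hr settle, compound 40 hr 37 °C, CellTiter-Glo, luminescence. AC50 via Hill equation.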

Assay [3] can be described thus: Cellular Toxicity (caspase-3) HepG2 (AID 654).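 Further: cells exposed to compound for 16 hours before reading; 0% = DMSO alone and 100% = caspase signal from 100 µM tamoxifen.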 To be noted: HepG2 caspase-3 activation, luminescence; series mostly up to 92.2 µM. A digest of the protocol: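 Cells plated 5 hr at 37 °C, compound added, incubated 16 hr at 37 °C. Caspase-Glo 3/7 reagent followed, 20 min at room temperature, then luminescence read. Activation scored as signal increase; AC50 from Hill fit.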

A short description of assay [4]: Cellular Toxicity (caspase-3) HUV-EC-C (AID 656). To be noted: HUV-EC-C cells, caspase-3 activation (apoptosis); series mostly up to 92.2 µM. The method in brief:
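Luminescent caspase-3/7 activation (aminoluciferin substrate cleavage) in HUV-EC-C cells after 16 hr compound exposure, 37°C. Signal normalized to DMSO basal and 100 uM tamoxifen as 100%; AC50 from concentration-response fitted with the Hill equation.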

The nature of assay [5]: Cellular Toxicity (caspase-3) SHSY5Y (AID 657). To be noted: SH-SY5Y caspase-3 activation; series mostly up to 91.7 µM. A digest of the protocol:
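Luminescent caspase-3/7 readout (aminoluciferin release) in SH-SY5Y cells after 16 h compound exposure in complete medium. Activity scaled between DMSO basal and 10 uM staurosporine as 100%; concentration-response fitted to Hill equation for AC50.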

Assay [6] can be described thus: Cellular Toxicity (caspase-3) Mesangial (AID 660).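 Further: combined caspase 3 and 7 activity read by Caspase-Glo luminescence.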 As to conditions: mesangial cells, normalized: DMSO 0%, 100 µM tamoxifen 100%; series mostly up to 91.7 µM. The method in brief:
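Mesangial cells, 1000/well, 5 h settle at 37 °C; compound 16 h, 37 °C; Caspase-Glo 3/7 reagent 20 min RT; luminescence. Norm.: DMSO = 0%, tamoxifen 100 uM = 100%. AC50, Hill fit.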

Assay [7] is described as follows: Cellular Toxicity (caspase-3) SK-N-SH (AID 661). As to conditions: SK-N-SH caspase-3 activation, qHTS, DMSO as zero, staurosporine as full; series mostly up to 91.7 µM. A digest of the protocol:
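Human neuroblastoma SK-N-SH, 1500 cells/well, 5 hr pre-incubation, then compound 16 hr, 37 °C. Caspase-Glo 3/7 reagent, 1 hr RT, luminescence. Norm. to DMSO/10 uM staurosporine; Hill-fit AC50.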

A short description of assay [8]: Cellular Toxicity (caspase-3) H-4-II-E (AID 663). As to conditions: H-4-II-E rat hepatoma; Potency: caspase-3 activation; series mostly up to 92.2 µM. A digest of the protocol: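 Rat hepatoma H-4-II-E cells (1500/well) plated 5 hr, then exposed to compound titrations for 16 hr at 37 °C. Caspase-Glo 3/7 luminescence read after 20 min at RT; data normalized to DMSO and 100 uM tamoxifen, AC50 from Hill fits.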

A short description of assay [9]: Cellular Toxicity (caspase-3) N2a (AID 665).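 Further: compound exposure lasted 16 h at 37 °C before readout.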 To be noted: N2a cells, luminescence, normalized: DMSO 0%, 10 µM staurosporine 100%; series mostly up to 92.2 µM. A digest of the protocol: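 N2a cells, 1500/well, 5 h settle at 37 °C; cpd 16 h, 37 °C; Caspase-Glo 3/7, 1 h RT; luminescence. Norm: DMSO = 0, 10 uM staurosporine = 100%. AC50, Hill fit.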
Assay [10] is described as follows: Cellular Toxicity (caspase-3) NIH 3T3 (AID 666).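 Further: 0% = DMSO basal and 100% = 100 µM tamoxifen stimulation.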 To be noted: NIH 3T3 caspase-3 activation, apoptosis/toxicity, 0% DMSO, 100% is 100 µM tamoxifen; series mostly up to 92.2 µM. The method in brief: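 Luminescence from aminoluciferin released by caspase-3/7 cleavage of a peptide substrate served as read-out. Mouse fibroblast NIH 3T3 cells were exposed to compounds over a concentration range for 16 hours, and AC50 values came from standard Hill modelling.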

Assay [11] is described as follows: Cellular Toxicity (caspase-3) Renal Proximal Tubule (AID 667).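 Further: cells exposed to compound for 16 hours at 37 °C before detection.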 To be noted: renal proximal tubule cells, primary cells freshly taken from rat; Potency: caspase-3 activation; series mostly up to 91.7 µM. A digest of the protocol: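 Luminescent caspase 3/7 signal from peptide-aminoluciferin cleavage measures apoptosis in freshly isolated rat kidney proximal tubule cells after 16 h compound exposure. Concentration-response data are normalized to DMSO and 10 uM staurosporine, and AC50 values come from Hill equation fits.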

A short description of assay [12]: MultiTox-Fluor Cytotoxicity Assay - LYMP1-001 - Dead Cells (AID 946).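 Further: 0% = DMSO and 100% = tetraoctylammonium bromide.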 To be noted: LYMP1-001 lymphoblastoid cells, dead-cell protease fluorescence; series mostly up to 92.2 µM. A digest of the protocol:
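In this qHTS, 15 uM tetraoctylammonium bromide defined 100% and DMSO defined basal activity. Lymphoblastoid cells (LYMP1-001, 2500 per well) received compound for 16 hr at 37 C before a fluorogenic dead-cell substrate readout at 485/520 nm.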

The nature of assay [13]: MultiTox-Fluor Cytotoxicity Assay - LYMP1-003 - Dead Cells (AID 961).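 Further: 0% = DMSO and 100% = tetraoctylammonium bromide; nearly all actives have a fitted effect of over 70% in size.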 As to conditions: LYMP1-003 lymphoblastoid cells, dead-cell protease fluorescence; series mostly up to 92.2 µM. The method in brief:
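Acute toxicity is scored as increased dead-cell protease activity in human lymphoblastoid LYMP1-003 cells after 16 h compound exposure in complete culture medium. Activity is normalized to DMSO basal and 15 uM tetraoctylammonium bromide as full response.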

Assay [14] in a line: MultiTox-Fluor Cytotoxicity Assay - LYMP1-003 - Live Cells (AID 962).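 Further: 0% = DMSO only and full loss = 92 µM tetraoctylammonium bromide; cytotoxic hits lower the live-cell protease signal.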 To be noted: LYMP1-003 lymphoblastoid cells, MultiTox-Fluor live-cell protease fluorescence; series mostly up to 92.2 µM. A digest of the protocol:
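qHTS, 1536-well; 2500 cells/well LYMP1-003; 5 hr 37 C settle; cpd 16 hr 37 C; MultiTox-Fluor reagent 60 min RT; live-cell protease fluor. 405/510; Hill-fit AC50; tetraoctylammonium bromide pos. ctrl.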

Assay [15] in a line: Cell Viability - LYMP1-003 - Assay at 24 hr (AID 963).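 Further: plate controls were DMSO only for no effect and tetraoctylammonium bromide positive control for full effect.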 As to conditions: LYMP1-003 lymphoblastoid cell viability; series mostly up to 92.2 µM. The method in brief:
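Cells seeded at 2500/well, 5 hr at 37 C; compounds added; 24 hr at 37 C; CellTiter-Glo added, 30 min room temperature; luminescence read. Decrease in ATP taken as cytotoxicity, AC50 from Hill modelling.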

A short description of assay [16]: Cell Viability - LYMP1-002 - Assay at 24 hr (AID 993). Further: on the % scale 0 is the no-effect control and ±100 the full control effect. To be noted: LYMP1-002 lymphoblastoid cells viability; series mostly up to 92.2 µM. The method in brief: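 Cells plated 2500/well, 5 hr 37 C; compounds added, 24 hr 37 C; CellTiter-Glo added, 30 min RT; luminescence read. Tetraoctylammonium bromide positive control. Hill-equation AC50.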
A short description of assay [17]: qHTS Assay for Identification of Small Molecule Inducers of Hypoxia Response (AID 2120; active means well fitted curve in the direction sought with a large enough effect in the signal ratio, with a control signal flat, not every such curve was filed as active; the % refers to the signal ratio; further: potency means the concentration at half of the fitted maximal effect; on activation: 0% is about no effect). As to conditions: hypoxia response reporter cells, beta-lactamase ratio readout; series mostly up to 104 µM. A digest of the protocol:
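ME-180 HRE-bla cells plated in Opti-MEM/0.5% dialyzed FBS, rested 4-5 h, then dosed with compound titrations by pin tool. After 17 h at 37 degrees C, CCF4 dye loaded 2.5 h at RT; 460/530 nm ratio gave %Activity and AC50.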

Assay [18] has as its target Peroxisome proliferator-activated receptor alpha (Homo sapiens) (UniProt Q07869). Briefly: qHTS assay for small molecule agonists of the peroxisome proliferator-activated receptor alpha (PPARalpha) signaling pathway (AID 651778). Further: % of control where 0% means no effect. To be noted: PathHunter PPARalpha complementation, chemiluminescence, 6 h; max response: hits give high values. The method in brief: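 Enzyme-fragment complementation assay in which ligand-bound PPARalpha translocates and forms an active enzyme that generates chemiluminescence. Cells were plated overnight, exposed to compound for 6 hr at 37 C, and then given detection reagent for 60 min at room temperature.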

A short description of assay [19]: qHTS assay for small molecule agonists of the antioxidant response element (ARE) signaling pathway measured by Nrf2-dependant transcriptional activity - cell viability counter screen (AID 720653; active means well fitted curve in the direction sought with a large enough effect in the repeat runs; an effect the other way counts as inactive or inconclusive; further: on the % scale 0 is the no-effect control and ±100 the full control effect). As to conditions: ARE-bla HepG2 viability, CellTiter-Glo ATP luminescence, 16 h; max response: hits give low values. A digest of the protocol: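 ARE-bla HepG2 cells treated with compounds for 16 h at 37C; this counter screen measures viability as intracellular ATP by CellTiter-Glo luminescence after 30 min at room temperature.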

A short description of assay [20]: qHTS assay for cell viability of the p53RE-bla HCT-116 cell line (AID 743292). Further: on the % scale 0 is the no-effect control and ±100 the full control effect; nearly all actives have a fitted effect of over 55% in size. To be noted: p53RE-bla HCT-116 viability, ATP luminescence, 16 h; series mostly up to 95 µM. The method in brief: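 Compound-exposed HCT-116 (p53RE-bla) cells, 4,000 per well, were kept 16 h at 37 C following a 5 h preincubation. Cell number was estimated from total ATP by CellTiter-Glo luminescence read after 30 min at room temperature.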

Where “and” joins values, the source holds several entries; their conditions need not be identical. Equal values may be shown once. A number with no mark means an inactive call. Inconclusive results are not listed. Calls of active or inactive are those of the source. Unless noted, the call rests on the fitted dose curve; in most records, active means well fitted curve in the direction sought with a large enough effect; inconclusive means small, poorly fitted or top-dose-only effect, or another doubt; inactive means no such curve, though single readings can be large; an effect the other way counts as inactive or inconclusive.

Chain of Peroxisome proliferator-activated receptor alpha (Homo sapiens) (Q07869 whole entry, looked up, the tested form may be a part): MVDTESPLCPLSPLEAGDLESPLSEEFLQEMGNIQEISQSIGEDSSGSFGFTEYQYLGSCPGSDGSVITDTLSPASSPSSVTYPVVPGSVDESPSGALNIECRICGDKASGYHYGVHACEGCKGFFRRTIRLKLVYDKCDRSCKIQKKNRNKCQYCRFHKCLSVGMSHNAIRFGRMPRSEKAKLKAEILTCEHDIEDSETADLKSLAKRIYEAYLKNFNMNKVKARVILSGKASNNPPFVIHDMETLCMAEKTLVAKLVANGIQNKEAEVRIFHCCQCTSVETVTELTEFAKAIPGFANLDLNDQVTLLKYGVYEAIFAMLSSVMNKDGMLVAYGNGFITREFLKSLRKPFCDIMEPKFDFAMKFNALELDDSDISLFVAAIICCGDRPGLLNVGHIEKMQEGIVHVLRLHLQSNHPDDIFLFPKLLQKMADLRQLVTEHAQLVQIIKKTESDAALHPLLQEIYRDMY

`Nc1cc(C(=O)O)c(O)c(S(=O)(=O)O)c1`: the Potency in [1] is more than 92 µM. The Potency entry in assay [2], in [3], in assay [4], in [5], in [8] and in assay [11] was “inactive” each time. For the same compound, the Potency result in assay [12], in assay [13], in assay [14], in assay [15], in assay [16] and in assay [17] was “inactive” throughout. The Potency result in assay [20] was “inactive”. Moreover, the compound was classed as inactive in assay [6], in [7], in assay [9] and in assay [10]. The max response in assay [18] was -5.08%; in assay [19] it was 2.52%.
As to `CCN(CC)c1ccc2c(C)cc(=O)oc2c1`, the Potency in [1] is more than 92 µM; in assay [17], 44.7 µM (active). Besides, the Potency entry in assay [2], in assay [3], in [4], in [5], in [8] and in [11] was “inactive” throughout. For the same compound, the Potency entry in [12], in assay [13], in assay [14], in assay [15], in [16] and in assay [20] was “inactive” throughout. For the same compound, the call in assay [6], in assay [7], in assay [9] and in assay [10] was inactive. Moreover, the results for the max response in assay [18] and in assay [19] were -3.98% and -2.1%, respectively.
`Oc1cc(Cl)cc(Cl)c1Cl`: the Potency in [1] was more than 92 µM. The Potency result in assay [2], in [3], in assay [4], in [5], in assay [8] and in assay [11] was “inactive” in each case. Also, the Potency result in assay [12], in assay [13], in assay [14], in assay [15], in assay [16] and in [17] was “inactive” in each case. Moreover, in [20], the Potency result was “inactive”. Further, the outcome in [6], in assay [7], in assay [9] and in [10] was inactive. Moreover, the values for the max response in assay [18] and in [19] were 6.36% and -7.11%, respectively.
As for `c1ccc(Nc2cccc3ccccc23)cc1`, the Potency in assay [1] was more than 92 µM. For the same compound, the Potency entry in assay [2], in [3], in assay [4], in assay [5], in assay [8] and in assay [11] was “inactive” in each case. For the same compound, the Potency result in assay [12], in assay [13], in assay [14], in [15], in assay [16] and in [17] was “inactive” each time. Besides, the Potency entry in [20] was “inactive”. Besides, the call in assay [6], in assay [7], in assay [9] and in assay [10] was inactive. For the same compound, in [19], the max response is -11.3% and -26.9%.
As to `NC(=O)Nc1nc2ccccc2[nH]1`, the Potency in [1] was more than 92 µM. In addition, the Potency entry in assay [2], in assay [3], in assay [4], in assay [5], in [8] and in assay [11] was “inactive” throughout. The Potency entry in assay [12], in assay [13], in assay [14], in [15], in assay [16] and in [17] was “inactive” each time. Further, the Potency entry in assay [20] was “inactive”. Moreover, the result in [6], in [7], in assay [9] and in assay [10] was inactive. Further, the max response in assay [18] was -2.7%; in assay [19], -9.91%.
Regarding `Nc1ccc(N)c(Cl)c1`, the Potency in [1] is more than 92 µM. The Potency result in [2], in assay [3], in assay [4], in [5], in [8] and in [11] was “inactive” in each case. In addition, the Potency result in assay [12], in assay [13], in assay [16], in [17] and in assay [20] was “inactive” throughout. The outcome in assay [6], in assay [7], in assay [9] and in assay [10] was inactive. Further, the max response is 0.817% in assay [18] and 24% in assay [19].
